SUMO Mot1 rescue: inhibitors of SUMOylation pathway: yeast Mot1-301 growth rescue; growth rescue, % at 18.8 µM; 320,000 compounds, 1% hits; S. cerevisiae Mot1-301 growth rescue, ATP luminescence, 38.5C; percent above DMSO median, 100 means doubled;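 active = every valid replicate shows activation above 250% relative to neutral control wells; inactive = the rest, any valid replicate at or below 250%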
HIF act: HIF pathway transcriptional activation. 300,000 compounds, 0.32% hits. activation, % at 7.5 µM (by protocol). U2OS HRE-luciferase reporter, luminescence; normalized: DMSO 0%, desferrioxamine 100%;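 active = mean activation of at least 10% of the iron chelator positive control signal, with at least half of replicates also reaching 10%; inconclusive = mean and replicate majority disagree about reaching 10%; inactive = mean and most replicates under 10%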
AI-2 QS mod: modulators of Vibrio harveyi AI-2 quorum sensing system | Vibrio harveyi JMH597 AI-2 luminescence/OD600 ratio, 9 h; active compounds read low; strain lacks LuxN and CqsS sensors; 0 = neutral-control median | activity change, % at 7.5 µM | 300,000 compounds, 0.4% hits | AID 2094; in the data active = activity change below about -75%, passing the limit was not always enough; inconclusive = no clear call, values can overlap the other calls;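 also: luminescence divided by OD600 gain over 9 h not by final OD600 alone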
ALR inh: human ALR oxidase inhibition via reduced H2O2 | P55789 | purified ALR, DTT oxidation, H2O2 HRP-luminol luminescence | inhibition, % (test concentration not listed) | 290,000 compounds, 3.8% hits | AID 485317;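 active = mean replicate inhibition above about 79%, with every replicate also reaching it, limit read from the data; inconclusive = only one of the two criteria met; inactive = mean below limit and not every replicate reaching it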
Target sequence (P55789 whole entry, looked up): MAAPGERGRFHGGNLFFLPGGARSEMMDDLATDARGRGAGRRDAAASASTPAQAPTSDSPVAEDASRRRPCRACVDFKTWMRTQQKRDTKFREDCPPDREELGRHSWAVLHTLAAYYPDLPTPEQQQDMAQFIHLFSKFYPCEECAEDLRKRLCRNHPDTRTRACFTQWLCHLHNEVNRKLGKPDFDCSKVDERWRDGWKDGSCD
Each line names hits and unclear results; the compound was inactive in the other large screens. A selection: hits, their analogues and other compounds. The true share with any hit is near 4.8%.

O=C(O)c1ccc(-c2ccc(O)c(F)c2)cc1	ALR inh 98
Cc1cc(C)n(CCCNC(=O)C2CC(=O)N(Cc3ccccc3)C2)n1 (configuration not stated)	none
O=C(CN1C(=O)NC2(CCc3ccccc32)C1=O)NCc1cccc(C(F)(F)F)c1 (configuration not stated)	none (no result: HIF act, AI-2 QS mod)
CC(=O)c1ccc(NC(=O)CCOc2cc(C)ccc2C)cc1	none
N#C/C(=N/Nc1ccccc1[N+](=O)[O-])C(N)=S	none
COc1cccc(NC(=O)CN(C)C(=O)CCCc2nc3ccccc3s2)c1	none
COc1ccc(/C=N/Nc2cc(C)nc3ccc(Br)cc23)cc1	none
CC(NS(=O)(=O)OCC(Cl)(Cl)Cl)c1ccc(Br)cc1 (configuration not stated)	none
CCN(CC)c1cccc(OCC(=O)N(C)CCC#N)c1	ALR inh 98
COc1ccc(OCc2cc(-c3ccc(Cl)cc3)no2)cc1	none
CCn1c(NC(=O)c2ccc(C)cc2)c2ccccc2nc1=O	ALR inh 95
CN1C(=O)C2C(c3ccc(N(C)C)cc3)=NN(Cc3ccccc3)C2C1=O (configuration not stated)	ALR inh 99
C[C@@]12C(=O)Nc3ccc(F)cc3C(=O)N1[C@H]1c3cc(Br)ccc3OC[C@@H]1[C@@H]2c1ccccc1	SUMO Mot1 rescue 349 (no result: HIF act, AI-2 QS mod)
CCOc1ccc(-n2cc(C(=O)Nc3cccc(OC)c3)c3cc(OC)c(OC)cc3c2=O)cc1	none
Cc1cc(OCC(=O)Nc2ccc(CN3CCOCC3)cc2)c2c(C)c(C)c(=O)oc2c1	SUMO Mot1 rescue 305
COc1ccc(NC(=S)NCc2ccc(F)cc2)c(OC)c1	ALR inh 98.7
COC(=O)c1cc(Cl)c(NC(=O)c2ccc(C(C)(C)C)cc2)cc1OC	none
N#Cc1ccccc1NC(=O)COC(=O)CCc1ccccc1	none
O=C(NC1CC1)c1ccc(CSCc2cccc(F)c2)o1	ALR inh 99
NS(=O)(=O)c1cccc(NC(=O)COC(=O)c2cc(Cl)ccc2[N+](=O)[O-])c1	AI-2 QS mod -79
Cc1cc(NS(=O)(=O)c2ccc(NC(=O)COc3cc(C)c(Cl)c(C)c3)cc2)no1	none (no result: HIF act, AI-2 QS mod)
CNS(=O)(=O)c1ccc2c(c1)oc(=O)c1cc(S(=O)(=O)NC)ccc12	none
CCOC(=O)c1ccc(S(=O)(=O)NCCN(CC)CC)cc1	none
O=S(=O)(CCSc1nc2ccccc2s1)c1nc2ccccc2s1	HIF act 13.2
COc1ccc(/C=N/NC(=O)OC(C)(C)C)cc1OC	ALR inh 95
COc1ccc(/C=N/NC(=O)C(=O)N2CCCCCC2)cc1O	ALR inh 83
O=C(N1CCOCC1)N1c2ccccc2Sc2ccccc21	ALR inh 98.8
CC(=O)c1cccc(NC(=O)CSc2nc3ccccc3c(=O)n2CCCN2CCOCC2)c1	none (no result: HIF act, AI-2 QS mod)
O=C1CCc2cc(S(=O)(=O)N3CCC(C(=O)Nc4nccs4)CC3)ccc2N1	none (no result: HIF act)
Cn1c(SCC(=O)c2ccccc2)ncc(C(=O)Nc2ccccc2)c1=O	ALR inh 97.9
NC(=O)CSc1nnc(CNc2ccc(F)cc2)n1CC1CCCO1 (configuration not stated)	none (no result: ALR inh)
COc1ccc(-c2nsc(SCC(=O)NCC3CCCO3)n2)cc1 (configuration not stated)	ALR inh 95
NNC(=O)c1ccc(O)cc1O	ALR inh 99
CCCNC(=O)C1(CC2CC(c3ccccc3)=NO2)CCN(C(=O)C2(C)CC2)CC1 (configuration not stated)	SUMO Mot1 rescue 355
O=C(NCCCc1ccccc1)C1CC1	none
CC1(C)CC(=O)C2=C(C1)Nc1ccccc1NC2c1cc(Cl)ccc1O (configuration not stated)	none (no result: ALR inh)
Nc1ccc(Nc2ccccc2)c(Cl)c1	ALR inh 100
O=C(NCc1ccco1)c1cc2cc(Br)ccc2o1	ALR inh 97.9
CCC(CO)n1c(SCc2cc(=O)oc3cc(C)ccc23)nc2ccccc2c1=O (configuration not stated)	ALR inh 99
Cc1ccc(-c2nc3ncccn3c2NC2CCCC2)o1	ALR inh 98.7
O=C(Cc1ccccc1)NNC(=S)NC(=O)c1cccs1	AI-2 QS mod -83.4, ALR inh 97.0
CC(=O)N1CCN=C1SCc1ccc(Cl)cc1	ALR inh 98 (no result: HIF act)
C[C@@H]1CN(C(=O)c2nc3ccc(Cl)cn3c2CN(C)CCc2cnn(C)c2)C[C@H](C)O1	none
COc1cc(NC(=O)CSc2c3c(nc4ccccc24)CCC3)cc(OC)c1OC	ALR inh 98
O=C(NC1CCSc2ccccc21)c1cccc([N+](=O)[O-])c1 (configuration not stated)	none
CCCCn1nc(C(=O)Nc2nc3c(s2)CCCC3)c2ccccc2c1=O	none
COc1ccc(C2=CSC3=NNC4(CCCCC4)NN23)cc1	ALR inh 98 (no result: SUMO Mot1 rescue)
O=S(=O)(c1cccs1)N1CCN(c2ccccn2)CC1	none
COCc1cc(C)nc(OCC(=O)N/N=C/c2ccc(C)cc2)c1C#N	none
CCCCCCCCN1[C@@H](CC(=O)O)c2ccc(C(F)(F)F)cc2S1(=O)=O	ALR inh 97
CC(C)c1ccc(NC2CCCN(C(=O)c3cnsn3)C2)cc1 (configuration not stated)	ALR inh 95.9
Cc1ccc(/C=C/C(=O)O)cc1S(=O)(=O)N1CCc2ccccc21	none
O=S1(=O)CC/C(=N\Nc2ccccc2)c2ccsc21	ALR inh 100 (no result: SUMO Mot1 rescue)
COc1ccccc1NC(=O)CSC1CC(=O)N(c2ccc3c(c2)OCO3)C1=O (configuration not stated)	ALR inh 99.6
CCn1c(NC(=O)c2ccc(F)cc2)c2ccccc2nc1=O	none (no result: SUMO Mot1 rescue)
C/C(=N\NS(=O)(=O)c1ccc(Br)cc1)c1ccc2c(c1)OCO2	none
Cc1cccc(C(=O)N2CCCC(N3CCN(c4ccc(F)cc4)CC3)C2)n1 (configuration not stated)	ALR inh 99
COc1ccc(N2C(=O)CC(SCC(=O)O)C2=O)cc1 (configuration not stated)	none
COCc1cc(=O)n2[nH]c(C)cc2n1	none
CCSC1=C(C#N)C(c2ccc3c(c2)OCO3)C2=C(CCCC2=O)N1 (configuration not stated)	none
Cc1cc(=O)n2nc(N3CCC(C(=O)NCC(C)c4ccccc4)CC3)sc2n1 (configuration not stated)	none
CC(=O)Nc1ccc(S(=O)(=O)NNC(=O)C(=O)NNc2ccccn2)cc1	none (no result: ALR inh)
CCOc1ccc(-c2c(C(=O)N/N=C/c3cccnc3)nnn2-c2nonc2N)cc1	HIF act 25
CCN(C(=O)CSc1nccc(=O)[nH]1)c1cccc2ccccc12	none (no result: HIF act, AI-2 QS mod, ALR inh)
O=C(O)CSc1c(-c2ccccc2)[nH]c2ccccc12	ALR inh 98
Cc1ccc(NC(=O)CSc2nnc(C)c(=O)n2N)cc1Cl	none
COc1cc(C(=O)NCCOc2ccccc2)cc(OC)c1OC	none
CCN1CCN(C(=O)CS(=O)Cc2nc(-c3ccc(OC)cc3)oc2C)CC1 (configuration not stated)	ALR inh 99
COc1ccc(/C=C2/C(=N)N3N=C(CC(=O)N4CCCC4)SC3=NC2=O)cc1OC	none
